The text below walks through data of PubChem BioAssay.

Experiment [1] concerns Aerobactin synthetase IucA (Klebsiella pneumoniae). In words: IucA aerobactin synthetase inhibitors, biochemical, Tocris library, absorbance (AID 1345561; call rule not given here;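 further: 100% = enzyme without compound and 0% = no enzyme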). Particulars: purified IucA enzyme assay, absorbance (OD) read-out; stronger effect = lower value;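 tested at 8 µM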.
The nature of experiment [2]: sensitizers of A549 cells to miR-34 induction, primary screen, imaging, A549 dox-inducible miR-34, nuclei and caspase counts (AID 1347080). To be noted: A549 miR-34 inducible, Hoechst nuclei count, 48 h.
Experiment [3] can be described thus: viability rescue of complex I mutant cybrids, primary screen, cell-based, galactose medium, ATP luminescence (AID 1645843;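 active means z-score of at least 1.8 in each of two replicates, scored against plate mean and spread of sample wells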;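 further: positive z means more ATP and so rescue of galactose-driven cybrid death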). Particulars: complex I mutant cybrid cells, 72 h, stronger effect = higher value.
[4] abbreviates: stronger effect = lower value, cell number ratio, induced over uninduced.
Where [5] appears, read: measured here: relative caspase fold change +Dox/-Dox.
Setting [6] is: measured here: total cells with miR-34 induction, stronger effect = lower value.
Where [7] appears, read: measured here: total cells without miR-34 induction.

Where “and” joins values, the source holds several entries; their conditions need not be identical. Equal values may be shown once. Calls of active or inactive are those of the source.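 How the source made its calls, unless noted: active means compounds whose cell count with miR-34 switched on is under 0.7 times the count with it off; inactive means the rest.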 Where a SMILES comes first, the peptide text is derived from it. [ ]: non-standard residue; d: D form.

For the molecule `CC(=O)NCC(=O)N[C@H](CCC(=O)O)C(=O)O` (Ac-Gly-[dE]-OH), the remaining activity in experiment [1] was 103% (inactive). Further, the figures for the fold change in experiment [2] (setting [4]) and in experiment [2] (setting [5]) were 0.899 (inactive) and 0.513, respectively. Besides, the values for the cell count in experiment [2] (setting [6]) and in experiment [2] (setting [7]) were 9020 and 10000, respectively. Besides, the z-score in experiment [3] was -0.245 (inactive).

`CO[C@]12C[C@@H](COC(=O)c3cncc(Br)c3)CN(C)[C@@H]1CC1=CN(C)C3C=CC=C2C13` (stereo partly drawn): in experiment [1], the remaining activity was 107% (inactive). Also, the fold change in experiment [2] (setting [4]) was 0.94 (inactive); in experiment [2] (setting [5]), 0.794. In addition, the cell count in experiment [2] (setting [6]) is 7700; in experiment [2] (setting [7]), 8200. Further, the z-score in experiment [3] is 0.455 (inactive).

On to `COc1cc(Br)c(S(=O)(=O)Nc2ccc(Cl)c(O[C@@H]3CCN(C)C3)c2)cc1OC`, for which, in experiment [1], the remaining activity is 112% (inactive). Besides, the fold change in experiment [2] (setting [4]) is 0.925 (inactive); in experiment [2] (setting [5]) it was 1.74. The cell count in experiment [2] (setting [6]) turned out to be 5240; in experiment [2] (setting [7]) it was 5660. Further, in experiment [3], the z-score was -0.645 (inactive).

For `Cc1cc2nc3c(=O)[nH]c(=O)nc-3n(C)c2cc1C=O`, in experiment [1], the remaining activity was 110% (inactive). The fold change in experiment [2] (setting [4]) is 1.04 (inactive); in experiment [2] (setting [5]), 1.31. For the same molecule, the cell count was 8790 in experiment [2] (setting [6]) and 8430 in experiment [2] (setting [7]). The z-score in experiment [3] was -0.69 (inactive).

As for `Cn1cccc1/C=C1\C(=O)NC(=O)c2ccccc21`, the remaining activity in experiment [1] is 129% (inactive). The fold change was 0.918 (inactive) in experiment [2] (setting [4]) and 1.16 in experiment [2] (setting [5]). Moreover, the results for the cell count in experiment [2] (setting [6]) and in experiment [2] (setting [7]) were 8530 and 9300, respectively. For the same molecule, in experiment [3], the z-score was -0.415 (inactive).

As to `N[C@H](C(=O)O)c1ccc(C(=O)O)c(O)c1`, the remaining activity in experiment [1] is 95.5% (inactive). Besides, the fold change is 0.931 (inactive) in experiment [2] (setting [4]) and 0.823 in experiment [2] (setting [5]). The figures for the cell count in experiment [2] (setting [6]) and in experiment [2] (setting [7]) were 8860 and 9520, respectively. For the same molecule, the z-score in experiment [3] is -0.145 (inactive).

`COc1cc(OC)c(C(=O)CCCCN2CCC3(CC2)NC(=O)NC3=O)cc1NS(=O)(=O)c1ccc(C(F)(F)F)cc1`: the remaining activity in experiment [1] was 118% (inactive). In addition, the fold change in experiment [2] (setting [4]) is 0.962 (inactive); in experiment [2] (setting [5]) it was 0.689. In addition, the results for the cell count in experiment [2] (setting [6]) and in experiment [2] (setting [7]) were 8560 and 8900, respectively. Further, the z-score in experiment [3] is -0.165 (inactive).

Consider `COc1cc(COc2cc(N)c(Cl)cc2C(=O)CCC2CCN(CCNS(C)(=O)=O)CC2)cc(OC)c1`, for which the remaining activity in experiment [1] is 100% (inactive). The fold change in experiment [2] (setting [4]) was 0.842 (inactive); in experiment [2] (setting [5]), 1.5. Besides, the cell count in experiment [2] (setting [6]) came to 3930; in experiment [2] (setting [7]) it was 4660. Besides, in experiment [3], the z-score is -0.81 (inactive).

Consider `NC(C(=O)O)c1ccc(C(=O)O)c(O)c1` (stereo not drawn), for which, in experiment [1], the remaining activity was 93.9% (inactive). For the same molecule, the fold change in experiment [2] (setting [4]) is 0.966 (inactive); in experiment [2] (setting [5]) it was 1.12. Further, the cell count was 9030 in experiment [2] (setting [6]) and 9350 in experiment [2] (setting [7]). In experiment [3], the z-score was -0.31 (inactive).

Consider `COc1ccc(CN2C(=O)C(=O)c3cc(OC(F)(F)F)ccc32)cc1`, for which the remaining activity in experiment [1] was 114% (inactive). The fold change in experiment [2] (setting [4]) is 0.793 (inactive); in experiment [2] (setting [5]) it was 1.39. The cell count is 1960 in experiment [2] (setting [6]) and 2480 in experiment [2] (setting [7]). Further, the z-score in experiment [3] is -1.04 (inactive).

For the molecule `OC[C@H]1O[C@@H](n2cnc3c(NC4CCCC4)ncnc32)[C@H](O)[C@@H]1O`, in experiment [1], the remaining activity was 123% (inactive). Further, the fold change was 0.882 (inactive) in experiment [2] (setting [4]) and 0.89 in experiment [2] (setting [5]). Also, the cell count in experiment [2] (setting [6]) stood at 9040; in experiment [2] (setting [7]) it was 10200. The z-score in experiment [3] was 0.51 (inactive).

In the case of `C[C@H]([C@@H](O)c1ccc(O)cc1)N1CCC(Cc2ccccc2)CC1` (racemic), in experiment [1], the remaining activity was 93.2% (inactive). For the same molecule, the fold change was 0.927 (inactive) in experiment [2] (setting [4]) and 0.793 in experiment [2] (setting [5]). The cell count in experiment [2] (setting [6]) worked out at 8080; in experiment [2] (setting [7]), 8720. The z-score in experiment [3] was -1.02 (inactive).

With `CCCCCCCCCCCCCCCC(=O)C(F)(F)F`, the remaining activity in experiment [1] is 108% (inactive). For the same molecule, the fold change in experiment [2] (setting [4]) was 1.01 (inactive) and 0.961 (inactive); in experiment [2] (setting [5]), 0.782 and 1.06. Also, the cell count in experiment [2] (setting [6]) is 5680 and 8900; in experiment [2] (setting [7]), 5630 and 9260. The z-score in experiment [3] was -0.105 (inactive).

Turning to `NC(N)=Nc1ccc(Cl)cc1`, the remaining activity in experiment [1] was 81.8% (inactive). Moreover, the fold change in experiment [2] (setting [4]) is 0.948 (inactive); in experiment [2] (setting [5]), 0.891. Further, the cell count was 8620 in experiment [2] (setting [6]) and 9100 in experiment [2] (setting [7]). For the same molecule, the z-score in experiment [3] was -0.49 (inactive).

For the molecule `CN(CCOc1ccc(CC(Nc2ccccc2C(=O)c2ccccc2)C(=O)O)cc1)c1ccccn1` (stereo not drawn), in experiment [1], the remaining activity is 103% (inactive). Also, the fold change is 0.954 (inactive) in experiment [2] (setting [4]) and 1.08 in experiment [2] (setting [5]). In addition, the cell count is 7420 in experiment [2] (setting [6]) and 7780 in experiment [2] (setting [7]). The z-score in experiment [3] was 1.48 (inactive).

As to `O=C(O)c1ccc(/C=C2/SC(=S)N(c3cccc(C(F)(F)F)c3)C2=O)cc1`, the remaining activity in experiment [1] is 83.1% (inactive). Further, the fold change was 0.837 (inactive) in experiment [2] (setting [4]) and 1.71 in experiment [2] (setting [5]). The cell count in experiment [2] (setting [6]) was 8080; in experiment [2] (setting [7]), 9650. For the same molecule, the z-score in experiment [3] is -0.215 (inactive).

On to `NC(=O)N1c2ccccc2CC(O)c2ccccc21` (stereo not drawn), for which the remaining activity in experiment [1] was 111% (inactive). The fold change is 0.942 (inactive) in experiment [2] (setting [4]) and 0.846 in experiment [2] (setting [5]). Further, the values for the cell count in experiment [2] (setting [6]) and in experiment [2] (setting [7]) were 8870 and 9420, respectively. Also, the z-score in experiment [3] was -0.055 (inactive).

With `N[C@@H](Cc1cc(CP(=O)(O)O)cc(-c2ccccc2Cl)c1)C(=O)O`, the remaining activity in experiment [1] is 118% (inactive). Besides, the fold change in experiment [2] (setting [4]) was 0.967 (inactive); in experiment [2] (setting [5]), 1.52. Also, the cell count in experiment [2] (setting [6]) is 9360; in experiment [2] (setting [7]) it was 9670. Besides, in experiment [3], the z-score is 0.225 (inactive).

Turning to `COC(=O)c1ccccc1NC(=O)c1ccc(F)cc1`, the remaining activity in experiment [1] is 99.3% (inactive). The fold change is 0.965 (inactive) in experiment [2] (setting [4]) and 0.872 in experiment [2] (setting [5]). Also, the results for the cell count in experiment [2] (setting [6]) and in experiment [2] (setting [7]) were 7260 and 7520, respectively. The z-score in experiment [3] is 0.635 (inactive).

Take `COc1ccc(NS(=O)(=O)c2ccc(I)cc2)cc1N1CCN(C)CC1`: the remaining activity in experiment [1] was 112% (inactive). Also, the fold change is 0.956 (inactive) in experiment [2] (setting [4]) and 0.589 in experiment [2] (setting [5]). Also, the cell count in experiment [2] (setting [6]) amounted to 6570; in experiment [2] (setting [7]), 6870. The z-score in experiment [3] was -0.545 (inactive).

Turning to `CN(N=O)C(=O)N[C@H]1C(O)O[C@H](CO)[C@@H](O)[C@@H]1O` (stereo partly drawn), the remaining activity in experiment [1] is 111% (inactive). In addition, the values for the fold change in experiment [2] (setting [4]) and in experiment [2] (setting [5]) were 0.958 (inactive) and 0.621, respectively. For the same molecule, the cell count in experiment [2] (setting [6]) is 8770; in experiment [2] (setting [7]), 9160. The z-score in experiment [3] was -0.2 (inactive).

For the molecule `O=C(Nc1ccccc1)C12CC1/C(=N\O)c1ccccc1O2` (stereo not drawn), the remaining activity in experiment [1] was 107% (inactive). Besides, the results for the fold change in experiment [2] (setting [4]) and in experiment [2] (setting [5]) were 0.911 (inactive) and 0.471, respectively. For the same molecule, the cell count in experiment [2] (setting [6]) is 7010; in experiment [2] (setting [7]), 7700. In addition, in experiment [3], the z-score was 0.135 (inactive).

For the molecule `O=C1NN(C(=O)Nc2ccc(Br)cc2)[C@@H](c2ccccc2)[C@@H]1c1ccccc1`, in experiment [1], the remaining activity was 127% (inactive). Moreover, the fold change in experiment [2] (setting [4]) was 0.887 (inactive); in experiment [2] (setting [5]), 0.737. Further, the cell count in experiment [2] (setting [6]) is 9100; in experiment [2] (setting [7]), 10300. In addition, the z-score in experiment [3] is 0.225 (inactive).

As usually defined, the remaining activity is the signal under treatment as a percentage of the control signal.
